The whole screen tested about 85,000 compounds, of which about 440 (0.52%) showed an effect of 50% or more. Only a selection was taken, and strong results are over-represented in it overall.
Test: In vitro enzyme assay to detect hydrolysis of chlorophenol red-beta-D-[…] directly proportional to the number of Toxoplasma stably expressing beta-galactosidase
Assay type: functional, organism-based, Toxoplasma gondii
Set-up: scale not given: in the data most compounds retested in dose-response had high values

Row | Compound | Percent Effect (50 µM) | Percent Effect (10 µM)
1 | NCCC(=O)N1CCCC(CCc2ccc(F)cc2)C1 (stereo unspecified) | 62.64% | 
2 | CCc1ccccc1-n1c(CNC)n[nH]c1=O | 9.34% | 
3 | O=C(c1ccc2c(c1)OCO2)N1CCCC(n2cccn2)C1 (stereo unspecified) |  | 8.443%
4 | CCCn1ccnc1CNC(=O)CCC(=O)N(C)C | -10.54% | 
5 | Cc1noc(NC(=O)c2ccc(OC(F)(F)F)cc2)n1 |  | 62.71%
6 | CC(C)(CNC(=O)c1c[nH]nn1)c1cccc(F)c1 | -9.623% | 
7 | Cc1cccc(OCC(=O)NCC2CCNCC2)c1 | -0.8091% | 
8 | Cc1nc(NCc2ccccn2)c2c(n1)c(C)nn2C |  | 13.62%
9 | NCc1cccc(CN2CCCC2=O)c1 | -4.942% | 
10 | c1cncc(C2=NOC3(CCN(Cc4c[nH]c5ccccc45)CC3)C2)c1 |  | 26.44%
11 | CCN(CC)CC(N)=O | -6.066% | 
12 | O=c1[nH]cccc1-c1nccc(C2(c3ccccc3Cl)CCNCC2)n1 |  | 22.57%
13 | CN(C1CCCCC1)S(=O)(=O)NC1CCCCNC1=O (stereo unspecified) | -10.23% | 
14 | CN(CCC(N)=O)Cc1ccc(Cl)s1 | -3.537% | 
15 | CS(=O)(=O)NCc1ccc(CN2CCCC2=O)cc1 | 69.78% | 
16 | CCS(=O)(=O)NCCCN(C)C1CCSC1 (stereo unspecified) | -2.223% | 
17 | Cc1ccc(C(=O)N2CCN(c3nccn3C)CC2)o1 | 58.26% | 
18 | Cc1cc(=O)n2c3c(cc(S(=O)(=O)NC4CC4)cc13)CCC2 |  | 88.28%
19 | CC(=O)c1sc(NCCc2ccccn2)nc1C | -25.25% | 
20 | COc1cccc(CNCC2CCOC2)c1 (stereo unspecified) | 52.55% | 
21 | CC(C)CC(=O)Nc1cc(C(C)C)n[nH]1 | 12% | 
22 | CCn1ccnc1C1CCN(CC(=O)N(C)C)CC1 | 16.85% | 
23 | Cc1ccc(C(=O)Nc2nc(C)no2)cc1 |  | 2.71%
24 | OCCNc1nc2ccccc2s1 | 92.76% | 

Row | Compound | Percent Effect (50 µM) | Percent Effect (10 µM)
25 | CCOCCCNC(=O)c1nnn(Cc2ccccc2)c1OC |  | 43.16%
26 | CC(C)c1ccc(C(CN)N2CCc3sccc3C2)cc1 (stereo unspecified) |  | 87.38%
27 | CSc1ccccc1NCC(=O)NC1CC1 | 51.75% | 
28 | CNC(=O)C1CCCN(C(=O)Cc2ccc(F)cc2)C1 (stereo unspecified) | -18.03% | 
29 | CC(=O)Nc1cn[nH]c1 | -20.18% | 
30 | COC(=O)c1cnc2[nH]nc(C)c2c1 | 55.45% | 
31 | Cc1n[nH]cc1CNCCNc1ncc(Cl)cc1Cl | 5.335% | 
32 | CC(=O)Nc1ncc(S(=O)(=O)N2CCC(C)CC2)s1 |  | -14.89%
33 | Cc1occc1-c1nc(-c2cccc(CN3CCOCC3)c2)no1 |  | 55.09%
34 | CCCNC(=O)CCNC(=O)Nc1cc(C)cc(C)n1 | 12.25% | 
35 | CC1CCN(CC(N)=O)CC1 | -12.83% | 
36 | Cc1nc(N2C[C@@H](CN3CCCCC3)[C@@H](CO)C2)c2sccc2n1 |  | -8.225%
37 | Cc1cc(C)n(CC2CN(CC3CCCC3)CCO2)n1 (stereo unspecified) |  | -2.525%
38 | O=C(Cn1cc(Br)ccc1=O)NCC1CCOC1 (stereo unspecified) | -15.74% | 
39 | CC(C)n1nc2c(cc1=O)CN(c1ncnc3sccc13)CC2 |  | 1.477%
40 | CCCNC(=O)CCn1nc(C)cc1C | 59.42% | 
41 | Cc1cc(C)cc(NC(=O)CN2CCC(O)CC2)c1 | 5.146% | 
42 | CCCn1cc(-c2ccnc(NC3CCc4ccccc4C3)n2)c(C)n1 (stereo unspecified) |  | 39.11%
43 | CSCc1ccc(C(=O)N(C)Cc2cnccn2)o1 | 98.35% | 
44 | NCCN1CCc2c(Cl)cccc2C1=O | 17.2% | 
45 | COCc1[nH][nH]c(=O)c1CCN | -30.62% | 
46 | CNC(C)(C)c1ccc2c(c1)OCO2 | -13.39% | 
47 | NC1CCCN(Cc2ccccc2)C1=O (stereo unspecified) | 3.99% | 
48 | CC(C)NC(=O)CCN1CCC(CN2CCCC2)CC1 | 15.46% | 

Row | Compound | Percent Effect (50 µM) | Percent Effect (10 µM)
49 | CCc1cc(=O)[nH]c(-n2nc(C3CC3)cc2NC(=O)C2CC2)n1 |  | 96.09%
50 | NCCC1CCN(C(=O)Nc2cc(F)cc(F)c2)CC1 | -1.616% | 
51 | c1cnc(-c2nn3c(CN4CCCCCC4)nnc3s2)cn1 |  | 65.52%
52 | Cc1ccccc1OCCC(=O)OC(C)C(=O)Nc1sccc1C(N)=O (stereo unspecified) |  | -4.306%
53 | CCS(=O)(=O)CCN(C)C(=O)Nc1cc(F)cc(Cl)c1 | 0.02752% | 
54 | CCn1nc(C)c2nc(C)nc(NCCc3ccccc3)c21 |  | 19.6%
55 | CC(=O)Nc1ncc(S(=O)(=O)Nc2ccc3c(c2)OCCO3)s1 |  | 68.62%
56 | C1CC(OC2CCOC2)CCN1 (stereo unspecified) | 3.071% | 
57 | COc1ccc(C(C)N(C)Cc2c(C(C)(C)C)[nH]c3ncccc23)cc1 (stereo unspecified) |  | -0.9197%
58 | CCn1c(NCc2ccccc2)nc2c(C)nn(C)c2c1=O |  | 72.53%
59 | CN(C)S(=O)(=O)c1ccc(-c2nc(C#N)c(NC(C)(C)C)o2)o1.Cl |  | 91.6%
60 | Cc1cc(C(=O)NCCc2noc(C3CC3)n2)[nH]n1 | 12.77% | 
61 | CCOC1CCCN(C(=O)c2ccc(C)[nH]c2=O)C1 (stereo unspecified) | 1.701% | 
62 | Clc1cccc(-c2cccc(N3CCC(NC4CCOCC4)CC3)c2)c1 |  | 94.46%
63 | O=C(NCCN1CCCC1)Nc1cccc2cn[nH]c12 | -2.677% | 
64 | NC(=O)Cn1cc(NC(=O)N2CCCC(O)C2)cn1 (stereo unspecified) |  | -5.248%
65 | OCCNc1nccc(-c2c[nH]nc2-c2cccnc2)n1 |  | -8.104%
66 | CC1CCCN(Cc2nc(N)nc(N(C)C)n2)C1 (stereo unspecified) | 28.57% | 
67 | CCOc1ncccc1C(=O)NCC1CCCN1CC (stereo unspecified) | -0.459% | 
68 | OC1(CNCCc2csc(-c3ccncc3)n2)CCCNC1 (stereo unspecified) |  | -15.25%
69 | CCCn1ncc(-c2ccnc(NC3CCCc4ccccc43)n2)c1C (stereo unspecified) |  | 4.434%
70 | CC(=O)Nc1ncc(S(=O)(=O)N2CCN(C3CCCCC3)CC2)s1 |  | -4.699%
71 | CC(C)NC(=O)C1CN(C(=O)NCc2ccccc2)CC12CCOCC2 (stereo unspecified) |  | -9.471%
72 | COC(=O)c1ccc2c(c1)N(C)C(=O)CO2 | -4.49% | 

Row | Compound | Percent Effect (50 µM) | Percent Effect (10 µM)
73 | CN(Cc1noc(C2CC2)n1)C1CCN(Cc2cccc(F)c2F)C1 (stereo unspecified) |  | 67.09%
74 | COc1ccnc(N2CC[S+]([O-])CC2)n1 | -6.202% | 
75 | CS(=O)(=O)Nc1ccccc1CNC(=O)c1ccoc1 | 97.49% | 
76 | COCCCNC(=O)CN(C)c1ccccc1F | 2.537% | 
77 | COCC1CCN(C(=O)CCC2CCNCC2)CC1 | -0.227% | 
78 | Cc1cc(CN(C)C(=O)C2CCCN2S(C)(=O)=O)no1 (stereo unspecified) | -2.48% | 
79 | CCN(CCCOC)CC(=O)Nc1cccc(OC)c1 | -2.356% | 
80 | Cc1nc(-c2ccc(NCCc3ccc(O)cc3)nc2)[nH]c(=O)c1C |  | 31.24%
81 | CCn1nc(C)c2ncnc(N3CCCC(C)C3)c21 (stereo unspecified) |  | 16.85%
82 | NCC(C(=O)N1CCC2(CCC2)C1)c1ccccc1 (stereo unspecified) | 20.55% | 
83 | CNC(=O)CCSc1ccc2c(c1)OCCO2 | 0.7135% | 
84 | CN(C)CC(C)(C)CN1CCC(c2ccnc(-c3cccc(O)c3)c2)C1 (stereo unspecified) |  | 7.739%
85 | COCCn1ccnc1CN(C)[C@H]1COC[C@@H]1O | -5.172% | 
86 | Cc1c(NC(=O)c2cccc(Br)c2)c(C(=O)N(C)C)nn1C |  | 13.13%
87 | CCn1cc(S(=O)(=O)N2CCNCC2)c(C)n1 | -15.85% | 
88 | Cc1cc(CCC(=O)NCCC(N)=O)ccc1Br | -2.096% | 
89 | Cc1nc(N2CCN(C(=O)c3ccccc3)CC2)c2c(n1)c(C)nn2C |  | -7.412%
90 | CN(Cc1ccccn1)Cc1csnn1 | 13.21% | 
91 | CCC(C)N(C)CCC(=O)Nc1ccc(C(N)=O)cc1 (stereo unspecified) | -26.89% | 
92 | COC(C(=O)NC1(C)CCOCC1)c1ccccc1 (stereo unspecified) | -2.025% | 
93 | CCOc1ccccc1Nc1nc2c(C)nn(C)c2c(=O)n1C |  | 17.23%
94 | CCn1nc(C)cc1C(=O)N1CCNC(=O)C1(C)C | 1.148% | 
95 | CS(=O)(=O)C1CCCCN(C(=O)CC2CCSCC2)C1 (stereo unspecified) | -13.3% | 
96 | CCN(CC)C(=O)C(C)NC(=O)c1cc(C#N)c[nH]1 (stereo unspecified) | -1.389% | 

Row | Compound | Percent Effect (50 µM) | Percent Effect (10 µM)
97 | Cc1cc(F)cc(S(=O)(=O)NCCN)c1 | -4.306% | 
98 | CCN(CC)C(=O)CN1CCC(N)CC1 | -1.204% | 
99 | NC(=O)C1CN(c2ccc3cccc(Br)c3n2)CCO1 (stereo unspecified) | -8.237% | 
100 | Cc1ccc(S(=O)(=O)NCC2(O)CCOc3ccccc32)s1 (stereo unspecified) |  | 3.665%
101 | CCN1CCCC1CNS(=O)(=O)CCCC#N (stereo unspecified) | -20.61% | 
102 | CC(C)(C)OC(=O)NC[C@@H]1CCC[C@H]1N | -4.138% | 
103 | CCSc1cc(CN)ccn1 | -10.09% | 
104 | O=C(Nc1ccc(-n2nccn2)cc1)N1CCC(O)C1 (stereo unspecified) | -2.451% | 
105 | CC(N)CCNS(=O)(=O)c1ccccc1 (stereo unspecified) | -13.24% | 
106 | COc1cc(CN)cc(Br)c1OC | 0.1756% | 
107 | CC(C)(C)OC(=O)NCC1CC(C(N)=O)=NO1 (stereo unspecified) | 54.53% | 
108 | O=C(NCCNc1ncccn1)C1CC(=O)N(Cc2ccco2)C1 (stereo unspecified) |  | 18.03%
109 | COc1ccc(OC)c(NC(=O)N2CC(C)(OC)C2)c1 | 3.541% | 
110 | CNc1ncc2c(n1)CN(Cc1ccc(Cl)cc1)C2=O |  | -51.17%
111 | CCC(OC)c1n[nH]c(=O)n1Cc1cccc(OC)c1 (stereo unspecified) | -6.855% | 
112 | CC(C)COCC1CCNCC1 | 3.232% | 
113 | COCc1ccccc1C(=O)N1CCCC(O)C1 (stereo unspecified) | 58.79% | 
114 | OCC1(O)CCN(Cc2cc3ccccc3s2)C1 (stereo unspecified) | 15.65% | 
115 | NCc1ccc(C(=O)N2CCN(C3CC3)C(=O)C2)cc1 | 8.158% | 
116 | c1ccc(-c2noc(CN3CCOC(Cn4cccn4)C3)n2)nc1 (stereo unspecified) |  | 4.093%
